Experimental findings from PubChem BioAssay (NCI) are described below.

The panel holds about 83,000 compounds, 20% with a hit somewhere; the sample as a whole holds those more often.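 Percent growth is the endpoint: 0 to 100 indicates growth inhibition (40 means 60% inhibition), 0 means no net growth, and negative values indicate cell death.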 Activity calls are given as the source filed them. The calls were made as follows: active = growth percent below 10; inactive = the rest.

Some test systems named below: SR leukemia; RPMI-8226 leukemia; OVCAR-8 ovarian; OVCAR-5 ovarian; OVCAR-4 ovarian; SK-OV-3 ovarian; IGROV1 ovarian; OVCAR-3 ovarian; HS 578T breast; NCI/ADR-RES ovarian; T-47D breast; BT-549 breast; MDA-MB-435 melanoma; SW-620 colon; MCF7 breast; HCT-116 colon; HCC-2998 colon; KM12 colon.
Holding throughout (assay): NCI-60 one-dose screen, 48 h (100 = growth as untreated, 0 = no growth, -100 = all killed)
Common to all, as to conditions: 10 µM unless noted

`CC/C(=C(/c1ccc(Cl)cc1)c1ccc(OCCN2CCCCCC2)cc1)c1ccccc1`: the growth in the assay on SR leukemia was 6.94% (active); with RPMI-8226 leukemia, 48.9% (inactive); in the assay with OVCAR-8 ovarian, 84.8% (inactive); in the assay on OVCAR-5 ovarian, 85.2% (inactive); in the assay with OVCAR-4 ovarian it was 79.6% (inactive); with SK-OV-3 ovarian, 114% (inactive). Moreover, the growth in the assay with IGROV1 ovarian was 97.3% (inactive); in the assay on OVCAR-3 ovarian, 93.9% (inactive); in the assay with HS 578T breast, 89.7% (inactive); in the assay on NCI/ADR-RES ovarian it was 90.8% (inactive); with T-47D breast it was 68.5% (inactive); with BT-549 breast, 114% (inactive). Also, the growth in the assay on MDA-MB-435 melanoma was 90.5% (inactive); with SW-620 colon, 44.7% (inactive); in the assay on MCF7 breast, 76.3% (inactive); in the assay on HCT-116 colon, 62.7% (inactive); in the assay with HCC-2998 colon it was 97.8% (inactive); with KM12 colon it was 55% (inactive).
For `O=C(OCC(O)C(=O)NC12CC3CC(CC(C3)C1)C2)c1cccc(Br)c1` (stereo not given), the growth was 84.9% (inactive) in the assay with SR leukemia; 94.6% (inactive) in the assay with RPMI-8226 leukemia; 95.9% (inactive) in the assay on OVCAR-8 ovarian; 101% (inactive) in the assay on OVCAR-5 ovarian; 98.2% (inactive) with OVCAR-4 ovarian; 102% (inactive) in the assay on SK-OV-3 ovarian. In addition, the growth with IGROV1 ovarian was 103% (inactive); with OVCAR-3 ovarian, 109% (inactive); in the assay with HS 578T breast, 95.7% (inactive); in the assay on NCI/ADR-RES ovarian, 101% (inactive); in the assay on T-47D breast, 93.2% (inactive); in the assay on BT-549 breast, 115% (inactive). The growth with MDA-MB-435 melanoma was 97% (inactive); with SW-620 colon it was 99.2% (inactive); with MCF7 breast, 91.7% (inactive); in the assay on HCT-116 colon, 99% (inactive); in the assay on HCC-2998 colon it was 114% (inactive); in the assay with KM12 colon, 107% (inactive).
Take `O=C(N/N=C/c1ccccc1Cl)c1ccccc1Nc1ccnc(C(F)(F)F)c1`: the growth is -3.24% (active) in the assay with SR leukemia; -34.9% (active) in the assay on RPMI-8226 leukemia; 7.58% (active) with OVCAR-8 ovarian; 6.58% (active) in the assay on OVCAR-5 ovarian; -1.98% (active) in the assay on OVCAR-4 ovarian; -8.48% (active) with SK-OV-3 ovarian. Besides, the growth in the assay with IGROV1 ovarian is 9.79% (active); in the assay on OVCAR-3 ovarian, 3.44% (active); in the assay on HS 578T breast it was 19.3% (inactive); in the assay on NCI/ADR-RES ovarian, 4.04% (active); with T-47D breast, -14.3% (active); in the assay on BT-549 breast, 15.7% (inactive). For the same molecule, the growth was 14.6% (inactive) in the assay on MDA-MB-435 melanoma; 16.6% (inactive) in the assay with SW-620 colon; 9.9% (active) in the assay on MCF7 breast; 13.3% (inactive) in the assay with HCT-116 colon; -20.7% (active) in the assay on HCC-2998 colon; 10.4% (inactive) in the assay with KM12 colon.
As for `C/C=C(/C)C(=O)O[C@@H]1CC(C)(C)CC2C34OC(=O)[C@@]21CC[C@@]3(C)[C@]1(C)CCC2C(C)(C)C(=O)CC[C@]2(C)C1C[C@@H]4O` (stereo not given in full), the growth is 28.5% (inactive) in the assay with SR leukemia; 26.2% (inactive) in the assay on RPMI-8226 leukemia; 68.6% (inactive) in the assay on OVCAR-8 ovarian; 95.3% (inactive) in the assay with OVCAR-5 ovarian; 67.1% (inactive) with OVCAR-4 ovarian; 87.8% (inactive) in the assay with SK-OV-3 ovarian. Further, the growth is 72.6% (inactive) with IGROV1 ovarian; 73.7% (inactive) in the assay on OVCAR-3 ovarian; 78.3% (inactive) in the assay with HS 578T breast; 77% (inactive) in the assay on NCI/ADR-RES ovarian; 46.8% (inactive) with T-47D breast; 43.3% (inactive) in the assay on BT-549 breast. Moreover, the growth was 70.9% (inactive) in the assay with MDA-MB-435 melanoma; 38.8% (inactive) in the assay on SW-620 colon; 66.7% (inactive) in the assay on MCF7 breast; 29.5% (inactive) in the assay with HCT-116 colon; 73.1% (inactive) in the assay on HCC-2998 colon; 51.5% (inactive) in the assay with KM12 colon.
Regarding `O=C1NC(=O)C(=Cc2cc(-c3ccc(Cl)cc3)n(-c3ccccc3)n2)C(=O)N1`, the growth in the assay on SR leukemia is 93.7% (inactive); in the assay with RPMI-8226 leukemia, 92.1% (inactive); in the assay with OVCAR-8 ovarian, 101% (inactive); in the assay on OVCAR-5 ovarian it was 91.5% (inactive); in the assay on OVCAR-4 ovarian, 103% (inactive); in the assay on SK-OV-3 ovarian, 105% (inactive). In addition, the growth in the assay with IGROV1 ovarian was 93.1% (inactive); in the assay with OVCAR-3 ovarian, 111% (inactive); in the assay with HS 578T breast it was 95.5% (inactive); in the assay with NCI/ADR-RES ovarian, 107% (inactive); in the assay with T-47D breast it was 93.6% (inactive); in the assay on BT-549 breast it was 83.9% (inactive). Moreover, the growth with MDA-MB-435 melanoma was 94.5% (inactive); with SW-620 colon, 96.7% (inactive); in the assay on MCF7 breast, 93.2% (inactive); in the assay on HCT-116 colon, 94% (inactive); in the assay with HCC-2998 colon, 110% (inactive); in the assay with KM12 colon, 102% (inactive).
